In PubChem BioAssay (NCI):
Compounds without any hit were thinned out: in the full panel of roughly 83,000, 20% have a hit.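 Results are percent growth after 48 hours of single-concentration exposure. 100 means growth as in untreated cells, lower positive values show inhibition; negative values down to -100 show cell death.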 The source made the active and inactive calls. Rule for the calls: active = growth percent below 10; inactive = the rest.

Experiments:
Test in all cases: NCI-60 one-dose screen, 48 h (100 = growth as untreated, 0 = no growth, -100 = all killed)
Settings in all cases: 10 µM unless noted
[1] = test system: SR leukemia
[2] = test system: RPMI-8226 leukemia
[3] = test system: OVCAR-8 ovarian
[4] = test system: OVCAR-5 ovarian
[5] = test system: OVCAR-4 ovarian
[6] = test system: SK-OV-3 ovarian
[7] = test system: IGROV1 ovarian
[8] = test system: OVCAR-3 ovarian
[9] = test system: HS 578T breast
[10] = test system: NCI/ADR-RES ovarian

Measured: growth

COc1ccc(C(=O)N/N=C/c2ccc(O)cc2O)cc1Nc1ccnc(C(F)(F)F)c1
inactive: [1] 35.3% | [2] 41.7% | [3] 23.1% | [4] 46.3% | [5] 31.7% | [6] 19.7% | [7] 26.8% | [8] 78.5% | [9] 55.4% | [10] 64%

Cn1cc2c(=O)nc3c(-c4nc5ccccc5[nH]4)n[nH]n3c2n1
inactive: [1] 32.2% | [2] 50.6% | [3] 70.9% | [4] 126% | [5] 90.6% | [6] 85.2% | [7] 91.8% | [8] 73.4% | [9] 93.5% | [10] 95.1%

Nc1nc(Nc2cccnc2)sc1C(=O)c1ccccc1F
active: [8] 9.96%
inactive: [1] 19.1% | [2] 17.7% | [3] 31.8% | [4] 26.2% | [5] 80.7% | [6] 85.9% | [7] 21.3% | [9] 58.1% | [10] 48.3%

NCCOCCOc1ccccc1
inactive: [1] 101% | [2] 88.7% | [3] 107% | [4] 104% | [5] 98% | [6] 112% | [7] 103% | [8] 106% | [9] 115% | [10] 102%

O=C(Nc1ccc(F)cc1)c1cc2cc(Nc3nc(-c4ccccc4)nc4ccccc34)ccc2oc1=O
inactive: [1] 86.6% | [2] 97.9% | [3] 100% | [4] 106% | [5] 111% | [6] 98.2% | [7] 101% | [8] 105% | [9] 103% | [10] 95.5%
